The results in this text go back to ChEMBL document CHEMBL1961873, “Compounds: GSK PKIS; Assays: Nanosyn kinase panel” (2012).

A word on the inhibition: it is the drop in the measured response relative to a control, in per cent.

The target in assay [1] is Tyrosine-protein kinase SYK (Homo sapiens) (UniProt P43405). The following applies: at 1 µM.
For assay [2], the target named is T1, Tyrosine-protein kinase Tec (Homo sapiens) (UniProt P42680).
T1 sequence (whole entry): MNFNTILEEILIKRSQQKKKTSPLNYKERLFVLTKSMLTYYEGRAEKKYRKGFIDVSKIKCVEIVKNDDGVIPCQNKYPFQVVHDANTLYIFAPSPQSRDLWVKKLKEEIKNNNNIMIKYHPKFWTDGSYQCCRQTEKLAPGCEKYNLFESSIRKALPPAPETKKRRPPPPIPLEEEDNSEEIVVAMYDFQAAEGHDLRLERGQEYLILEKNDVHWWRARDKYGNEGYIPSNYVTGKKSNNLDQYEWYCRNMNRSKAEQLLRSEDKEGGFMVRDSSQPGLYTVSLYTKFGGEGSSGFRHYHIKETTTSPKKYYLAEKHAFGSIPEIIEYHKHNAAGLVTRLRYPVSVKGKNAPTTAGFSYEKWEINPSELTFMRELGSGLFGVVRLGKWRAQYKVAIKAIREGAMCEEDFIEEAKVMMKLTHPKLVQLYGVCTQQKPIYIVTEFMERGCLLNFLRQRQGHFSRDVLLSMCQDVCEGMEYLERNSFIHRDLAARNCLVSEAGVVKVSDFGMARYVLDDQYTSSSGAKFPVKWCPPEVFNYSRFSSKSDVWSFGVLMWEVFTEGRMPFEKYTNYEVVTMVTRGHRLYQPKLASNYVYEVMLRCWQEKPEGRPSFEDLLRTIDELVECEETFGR
As to conditions: at 0.1 µM.

Assay [3] concerns the target T1, Tyrosine-protein kinase Tec (Homo sapiens). The following applies: at 1 µM.
Assay [4] deals with Angiopoietin-1 receptor (Homo sapiens) (UniProt Q02763). The following applies: at 0.1 µM.
Sequence of Angiopoietin-1 receptor (Homo sapiens) (Q02763 whole entry): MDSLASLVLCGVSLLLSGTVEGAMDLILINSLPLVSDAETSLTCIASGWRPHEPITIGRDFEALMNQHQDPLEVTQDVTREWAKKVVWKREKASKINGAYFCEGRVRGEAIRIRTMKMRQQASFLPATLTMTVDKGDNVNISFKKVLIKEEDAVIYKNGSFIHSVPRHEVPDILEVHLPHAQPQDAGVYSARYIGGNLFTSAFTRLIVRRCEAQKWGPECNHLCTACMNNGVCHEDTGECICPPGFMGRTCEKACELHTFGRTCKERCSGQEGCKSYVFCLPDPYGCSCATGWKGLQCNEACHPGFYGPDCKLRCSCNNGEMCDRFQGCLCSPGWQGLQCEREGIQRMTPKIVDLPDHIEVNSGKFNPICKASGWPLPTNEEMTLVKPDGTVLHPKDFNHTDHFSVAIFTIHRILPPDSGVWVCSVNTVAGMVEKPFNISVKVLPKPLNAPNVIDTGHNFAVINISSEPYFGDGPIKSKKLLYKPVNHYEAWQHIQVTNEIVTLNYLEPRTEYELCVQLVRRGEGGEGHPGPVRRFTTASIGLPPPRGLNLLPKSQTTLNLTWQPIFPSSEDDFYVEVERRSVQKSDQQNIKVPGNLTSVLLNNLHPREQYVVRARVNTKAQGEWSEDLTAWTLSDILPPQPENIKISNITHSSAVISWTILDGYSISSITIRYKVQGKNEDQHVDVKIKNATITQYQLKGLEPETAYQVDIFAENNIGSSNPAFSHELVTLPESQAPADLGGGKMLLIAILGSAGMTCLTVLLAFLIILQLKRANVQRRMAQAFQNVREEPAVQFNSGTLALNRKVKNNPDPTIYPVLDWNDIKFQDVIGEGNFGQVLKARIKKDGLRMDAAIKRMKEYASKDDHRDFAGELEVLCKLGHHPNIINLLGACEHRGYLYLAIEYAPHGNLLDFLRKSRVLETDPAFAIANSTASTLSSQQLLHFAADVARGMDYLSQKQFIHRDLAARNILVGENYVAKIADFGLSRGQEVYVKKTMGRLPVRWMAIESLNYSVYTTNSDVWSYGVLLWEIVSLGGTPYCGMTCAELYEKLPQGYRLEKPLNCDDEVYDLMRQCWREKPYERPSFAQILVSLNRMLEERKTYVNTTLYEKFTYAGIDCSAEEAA
The target is the same in assay [5]. As to conditions: at 1 µM.
Assay [6] concerns the target T2, Non-receptor tyrosine-protein kinase TNK1 (Homo sapiens) (UniProt Q13470).
T2 sequence (whole entry): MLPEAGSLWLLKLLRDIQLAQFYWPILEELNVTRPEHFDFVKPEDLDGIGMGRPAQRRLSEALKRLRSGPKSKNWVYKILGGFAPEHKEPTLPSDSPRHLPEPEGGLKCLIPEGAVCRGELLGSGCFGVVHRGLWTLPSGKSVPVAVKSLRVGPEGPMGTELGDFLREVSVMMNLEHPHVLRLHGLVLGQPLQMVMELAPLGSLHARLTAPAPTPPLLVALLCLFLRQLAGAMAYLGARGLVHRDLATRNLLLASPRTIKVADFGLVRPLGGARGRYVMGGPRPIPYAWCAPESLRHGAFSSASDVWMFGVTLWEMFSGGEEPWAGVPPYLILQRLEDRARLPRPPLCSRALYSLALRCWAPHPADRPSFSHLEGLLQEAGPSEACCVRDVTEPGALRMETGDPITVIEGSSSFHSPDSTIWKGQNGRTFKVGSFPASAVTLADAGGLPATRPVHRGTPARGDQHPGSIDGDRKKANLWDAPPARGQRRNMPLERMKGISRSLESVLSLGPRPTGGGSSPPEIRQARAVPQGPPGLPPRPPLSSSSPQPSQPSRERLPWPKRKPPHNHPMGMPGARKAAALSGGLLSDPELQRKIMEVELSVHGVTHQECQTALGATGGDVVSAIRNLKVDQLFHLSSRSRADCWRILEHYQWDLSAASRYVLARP
The following applies: at 0.1 µM.

In assay [7] the target is T2, Non-receptor tyrosine-protein kinase TNK1 (Homo sapiens). The following applies: at 1 µM.
Assay [8] deals with Activated CDC42 kinase 1 (Homo sapiens) (UniProt Q07912). The following applies: at 0.1 µM.
Sequence of Activated CDC42 kinase 1 (Homo sapiens) (Q07912 whole entry, looked up): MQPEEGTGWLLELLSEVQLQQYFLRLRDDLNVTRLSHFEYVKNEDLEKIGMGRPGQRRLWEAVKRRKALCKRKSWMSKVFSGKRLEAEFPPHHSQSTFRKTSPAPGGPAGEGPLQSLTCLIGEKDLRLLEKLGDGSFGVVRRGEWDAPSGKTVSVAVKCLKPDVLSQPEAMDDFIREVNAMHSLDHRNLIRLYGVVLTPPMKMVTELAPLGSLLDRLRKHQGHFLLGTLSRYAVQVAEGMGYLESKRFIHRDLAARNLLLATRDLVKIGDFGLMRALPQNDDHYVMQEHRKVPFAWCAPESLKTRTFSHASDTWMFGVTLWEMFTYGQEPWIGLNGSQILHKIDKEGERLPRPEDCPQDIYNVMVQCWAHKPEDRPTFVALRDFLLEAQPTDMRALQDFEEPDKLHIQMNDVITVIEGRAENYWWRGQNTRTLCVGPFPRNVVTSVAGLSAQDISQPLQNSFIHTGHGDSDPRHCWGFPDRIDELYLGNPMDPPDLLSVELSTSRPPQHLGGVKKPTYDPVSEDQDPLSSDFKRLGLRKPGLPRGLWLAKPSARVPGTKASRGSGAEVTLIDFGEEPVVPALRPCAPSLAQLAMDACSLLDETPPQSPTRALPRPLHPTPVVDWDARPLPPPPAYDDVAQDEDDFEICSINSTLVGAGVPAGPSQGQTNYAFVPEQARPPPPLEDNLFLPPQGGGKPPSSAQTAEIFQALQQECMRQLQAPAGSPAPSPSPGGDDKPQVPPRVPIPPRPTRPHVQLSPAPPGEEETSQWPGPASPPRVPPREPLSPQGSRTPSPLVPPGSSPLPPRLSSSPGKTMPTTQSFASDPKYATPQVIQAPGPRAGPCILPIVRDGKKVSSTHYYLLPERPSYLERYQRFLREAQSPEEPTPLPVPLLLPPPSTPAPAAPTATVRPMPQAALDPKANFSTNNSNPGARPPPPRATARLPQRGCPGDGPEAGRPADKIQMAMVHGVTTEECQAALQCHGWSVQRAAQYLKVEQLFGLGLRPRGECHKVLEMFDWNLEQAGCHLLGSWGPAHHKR
Assay [9] shares this target. The following applies: at 1 µM.
Assay [10] has as its target High affinity nerve growth factor receptor (Homo sapiens) (UniProt P04629). As to conditions: at 0.1 µM.
The target is the same in assay [11]. The following applies: at 1 µM.
For assay [12], the target named is BDNF/NT-3 growth factors receptor (Homo sapiens) (UniProt Q16620). As to conditions: at 0.1 µM.
Assay [13] has the same target. The following applies: at 1 µM.
The target of assay [14] is NT-3 growth factor receptor (Homo sapiens) (UniProt Q16288). As to conditions: at 0.1 µM.
Sequence of NT-3 growth factor receptor (Homo sapiens) (Q16288 32-839 limits assumed): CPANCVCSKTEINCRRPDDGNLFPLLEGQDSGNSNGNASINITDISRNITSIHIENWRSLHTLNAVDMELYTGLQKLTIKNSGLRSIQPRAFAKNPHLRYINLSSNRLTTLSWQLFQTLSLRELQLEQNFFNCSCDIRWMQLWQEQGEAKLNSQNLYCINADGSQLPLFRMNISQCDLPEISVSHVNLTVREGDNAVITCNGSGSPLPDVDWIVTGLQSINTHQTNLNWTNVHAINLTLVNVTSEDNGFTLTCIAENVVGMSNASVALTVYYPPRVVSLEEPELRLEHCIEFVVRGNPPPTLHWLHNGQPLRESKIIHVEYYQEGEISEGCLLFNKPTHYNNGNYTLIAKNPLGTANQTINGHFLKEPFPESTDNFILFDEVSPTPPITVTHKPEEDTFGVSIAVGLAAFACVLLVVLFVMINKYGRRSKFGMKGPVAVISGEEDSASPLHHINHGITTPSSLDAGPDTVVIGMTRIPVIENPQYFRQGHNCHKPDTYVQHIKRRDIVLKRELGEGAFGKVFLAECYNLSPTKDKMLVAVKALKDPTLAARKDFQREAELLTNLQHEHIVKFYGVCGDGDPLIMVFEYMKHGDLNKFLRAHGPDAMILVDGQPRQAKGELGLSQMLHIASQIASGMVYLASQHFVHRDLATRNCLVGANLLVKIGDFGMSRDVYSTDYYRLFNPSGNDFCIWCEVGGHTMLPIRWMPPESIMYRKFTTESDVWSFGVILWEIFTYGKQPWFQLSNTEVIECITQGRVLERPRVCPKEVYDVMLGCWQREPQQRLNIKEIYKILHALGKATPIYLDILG
For assay [15] the target is unchanged. The following applies: at 1 µM.
Assay [16] concerns the target T3, Tyrosine-protein kinase TXK (Homo sapiens) (UniProt P42681).
T3 sequence (whole entry): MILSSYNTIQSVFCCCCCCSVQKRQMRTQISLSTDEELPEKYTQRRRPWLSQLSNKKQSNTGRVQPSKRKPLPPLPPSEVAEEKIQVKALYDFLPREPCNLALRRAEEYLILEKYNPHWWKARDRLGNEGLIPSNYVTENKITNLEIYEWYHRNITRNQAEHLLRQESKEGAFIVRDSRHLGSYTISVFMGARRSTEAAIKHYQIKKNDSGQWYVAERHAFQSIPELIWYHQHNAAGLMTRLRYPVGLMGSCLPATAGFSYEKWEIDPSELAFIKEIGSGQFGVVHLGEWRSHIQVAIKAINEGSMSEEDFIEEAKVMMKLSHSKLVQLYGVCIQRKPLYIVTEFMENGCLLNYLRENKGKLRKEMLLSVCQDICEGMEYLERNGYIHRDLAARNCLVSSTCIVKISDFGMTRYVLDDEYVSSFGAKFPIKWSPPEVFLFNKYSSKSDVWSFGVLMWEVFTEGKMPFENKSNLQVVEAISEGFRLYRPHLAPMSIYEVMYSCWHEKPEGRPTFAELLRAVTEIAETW
The following applies: at 0.1 µM.

For assay [17], the target named is T3, Tyrosine-protein kinase TXK (Homo sapiens). As to conditions: at 1 µM.
The target in assay [18] is Non-receptor tyrosine-protein kinase TYK2 (Homo sapiens) (UniProt P29597). The following applies: at 0.1 µM.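 Also: each value is a mean of the inhibition readings.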
Sequence of Non-receptor tyrosine-protein kinase TYK2 (Homo sapiens) (P29597 whole entry): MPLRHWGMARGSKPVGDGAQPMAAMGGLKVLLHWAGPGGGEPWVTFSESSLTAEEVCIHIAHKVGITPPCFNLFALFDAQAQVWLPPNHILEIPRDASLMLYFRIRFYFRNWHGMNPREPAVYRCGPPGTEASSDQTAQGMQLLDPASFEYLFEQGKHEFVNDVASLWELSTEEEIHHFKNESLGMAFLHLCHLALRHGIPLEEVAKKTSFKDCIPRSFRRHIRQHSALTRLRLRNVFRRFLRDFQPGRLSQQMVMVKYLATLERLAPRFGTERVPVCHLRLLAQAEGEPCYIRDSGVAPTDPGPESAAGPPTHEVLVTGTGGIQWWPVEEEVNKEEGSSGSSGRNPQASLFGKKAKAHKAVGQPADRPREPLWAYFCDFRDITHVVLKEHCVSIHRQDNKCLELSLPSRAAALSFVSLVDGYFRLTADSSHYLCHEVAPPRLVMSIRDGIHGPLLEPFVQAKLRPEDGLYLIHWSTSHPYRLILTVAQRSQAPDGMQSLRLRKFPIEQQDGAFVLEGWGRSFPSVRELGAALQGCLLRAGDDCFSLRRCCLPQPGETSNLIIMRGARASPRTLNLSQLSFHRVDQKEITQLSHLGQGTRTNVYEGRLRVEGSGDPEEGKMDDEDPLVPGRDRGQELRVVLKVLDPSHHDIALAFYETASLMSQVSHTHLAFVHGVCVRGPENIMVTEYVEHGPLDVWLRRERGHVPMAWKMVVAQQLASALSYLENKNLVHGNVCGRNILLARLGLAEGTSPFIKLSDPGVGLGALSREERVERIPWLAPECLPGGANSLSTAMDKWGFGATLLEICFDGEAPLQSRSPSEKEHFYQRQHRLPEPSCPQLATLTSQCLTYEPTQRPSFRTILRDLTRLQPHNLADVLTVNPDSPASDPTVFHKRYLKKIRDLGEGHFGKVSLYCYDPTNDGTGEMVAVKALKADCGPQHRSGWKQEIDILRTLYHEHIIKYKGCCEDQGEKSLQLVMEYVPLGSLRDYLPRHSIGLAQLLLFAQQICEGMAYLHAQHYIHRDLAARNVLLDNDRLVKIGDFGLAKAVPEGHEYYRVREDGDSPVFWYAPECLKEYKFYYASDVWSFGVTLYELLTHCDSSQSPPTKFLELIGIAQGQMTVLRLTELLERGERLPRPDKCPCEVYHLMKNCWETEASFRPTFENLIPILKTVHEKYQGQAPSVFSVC
Assay [19] concerns the target T4, Dual specificity protein kinase TTK (Homo sapiens) (UniProt P33981).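 Also: reported figures are mean TTK inhibition at 1 µM.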
T4 sequence (whole entry): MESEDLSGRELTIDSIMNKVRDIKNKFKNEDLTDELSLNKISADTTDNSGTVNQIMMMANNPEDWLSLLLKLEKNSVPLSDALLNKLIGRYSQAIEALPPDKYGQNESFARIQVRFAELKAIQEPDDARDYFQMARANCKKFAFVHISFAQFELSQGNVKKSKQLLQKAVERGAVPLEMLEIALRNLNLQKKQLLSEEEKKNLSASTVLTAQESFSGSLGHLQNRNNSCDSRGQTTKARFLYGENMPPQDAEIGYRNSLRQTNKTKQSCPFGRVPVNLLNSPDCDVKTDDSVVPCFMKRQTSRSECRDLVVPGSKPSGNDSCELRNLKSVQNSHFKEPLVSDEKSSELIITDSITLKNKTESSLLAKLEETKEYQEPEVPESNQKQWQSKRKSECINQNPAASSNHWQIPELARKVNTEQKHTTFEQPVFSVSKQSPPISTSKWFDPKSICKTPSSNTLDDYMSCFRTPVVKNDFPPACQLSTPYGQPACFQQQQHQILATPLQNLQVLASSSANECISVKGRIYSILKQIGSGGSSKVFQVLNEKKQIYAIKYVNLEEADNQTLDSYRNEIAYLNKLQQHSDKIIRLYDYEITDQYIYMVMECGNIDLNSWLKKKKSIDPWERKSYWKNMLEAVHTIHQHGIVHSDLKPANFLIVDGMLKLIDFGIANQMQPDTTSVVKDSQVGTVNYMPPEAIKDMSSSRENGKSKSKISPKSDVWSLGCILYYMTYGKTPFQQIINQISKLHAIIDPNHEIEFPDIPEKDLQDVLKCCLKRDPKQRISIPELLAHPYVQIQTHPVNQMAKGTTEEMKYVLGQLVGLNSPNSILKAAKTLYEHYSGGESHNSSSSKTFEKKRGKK
As to conditions: at 1 µM.

Assay [20] addresses T5, Aurora kinase A (Homo sapiens) (UniProt O14965).
T5 sequence (whole entry): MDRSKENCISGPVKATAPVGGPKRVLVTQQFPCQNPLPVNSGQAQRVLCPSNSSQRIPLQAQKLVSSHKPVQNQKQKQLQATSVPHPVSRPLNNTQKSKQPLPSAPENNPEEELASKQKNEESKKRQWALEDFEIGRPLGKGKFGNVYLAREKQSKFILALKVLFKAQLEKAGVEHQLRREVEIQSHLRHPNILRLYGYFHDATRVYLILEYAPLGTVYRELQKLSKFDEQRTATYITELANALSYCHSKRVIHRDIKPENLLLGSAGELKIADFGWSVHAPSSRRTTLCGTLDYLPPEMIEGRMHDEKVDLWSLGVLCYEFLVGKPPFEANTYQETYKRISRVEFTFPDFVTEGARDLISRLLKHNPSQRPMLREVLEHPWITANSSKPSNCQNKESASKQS
The following applies: at 0.1 µM.

Sequence of High affinity nerve growth factor receptor (Homo sapiens) (P04629 33-796 limits assumed): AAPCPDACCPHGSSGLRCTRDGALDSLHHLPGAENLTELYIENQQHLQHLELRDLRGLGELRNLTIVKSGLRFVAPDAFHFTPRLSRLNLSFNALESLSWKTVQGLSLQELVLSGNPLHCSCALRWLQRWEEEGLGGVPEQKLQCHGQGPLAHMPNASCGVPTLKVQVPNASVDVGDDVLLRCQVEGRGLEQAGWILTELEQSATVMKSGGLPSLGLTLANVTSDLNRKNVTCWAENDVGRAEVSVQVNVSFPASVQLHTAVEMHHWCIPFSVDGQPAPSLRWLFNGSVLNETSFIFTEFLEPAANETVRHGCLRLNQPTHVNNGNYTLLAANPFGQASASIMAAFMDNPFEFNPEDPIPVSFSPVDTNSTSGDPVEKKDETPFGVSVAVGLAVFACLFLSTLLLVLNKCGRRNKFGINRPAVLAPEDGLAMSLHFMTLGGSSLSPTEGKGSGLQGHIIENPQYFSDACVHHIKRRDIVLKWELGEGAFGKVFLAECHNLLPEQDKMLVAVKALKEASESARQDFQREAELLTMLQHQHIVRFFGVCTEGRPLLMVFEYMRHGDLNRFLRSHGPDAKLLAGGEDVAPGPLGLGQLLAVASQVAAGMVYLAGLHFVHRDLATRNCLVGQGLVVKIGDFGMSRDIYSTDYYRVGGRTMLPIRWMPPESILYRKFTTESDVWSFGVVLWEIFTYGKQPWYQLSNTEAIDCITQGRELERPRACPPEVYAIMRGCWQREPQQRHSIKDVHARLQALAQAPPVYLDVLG

Turning to `Nc1nc(-c2ccccn2)c(-c2ccc3ncccc3n2)s1`, the inhibition in [1] was -0.74%; in [2] it was 3.91%; in [3], 7.33%; in assay [4] it was 2.07%; in [5], 1.68%; in assay [6], 3.7%. Also, the inhibition in assay [7] amounted to 5.67%; in assay [8], 2.33%; in assay [9], 2.94%; in assay [10] it was 3.9%; in [11] it was 1.12%; in assay [12], 2.11%. Further, the inhibition in assay [13] is 2.56%; in assay [14] it was 1.67%; in assay [15], 4.07%; in assay [16], 2.05%; in [17], 3.04%; in [18], -3.74%. Further, the inhibition in [19] was found to be 7.95%; in assay [20], 2.15%.

As for `O=C1NC(=O)C(c2cccc(Cl)c2)=C1Nc1ccc(O)c(Cl)c1`, the inhibition worked out at 0.79% in [1]; 1.84% in assay [2]; 1.44% in assay [3]; 1.54% in [4]; 3.61% in [5]; 0.52% in assay [6]. The inhibition in assay [7] was 8.8%; in assay [8], -0.75%; in [9], -0.58%; in assay [10] it was -3.23%; in assay [11], 2.57%; in assay [12], -0.13%. Besides, the inhibition was 0.31% in assay [13]; -0.33% in assay [14]; 1.68% in assay [15]; 2.35% in [16]; 3.52% in assay [17]; 3.26% in assay [18]. Besides, the figures for the inhibition in assay [19] and in assay [20] were 4.84% and 2.24%, respectively.

With `Cc1nn(C)c2cc(N(C)c3ccnc(Nc4cccc(S(N)(=O)=O)c4)n3)ccc12`, the inhibition in assay [1] is -0.53%; in assay [2], 25.8%; in assay [3], 67.9%; in assay [4] it was 10.6%; in [5], 52.5%; in assay [6] it was 30%. The inhibition came to 80.7% in assay [7]; 0.86% in assay [8]; 10.2% in [9]; 2.81% in [10]; 6.3% in assay [11]; 2.64% in assay [12]. Besides, the inhibition in [13] was 11.7%; in assay [14], 2.83%; in [15], 12.3%; in assay [16], 53.5%; in assay [17] it was 79.2%; in assay [18] it was -1.02%. The values for the inhibition in [19] and in assay [20] were 26.4% and 20%, respectively.

As to `COc1ccc(-c2ccncc2)cc1C(N)=O`, the inhibition in assay [1] was found to be 0.26%; in assay [2], 6.14%; in [3], 5.31%; in assay [4] it was 5.23%; in assay [5] it was 6.4%; in assay [6], 3.12%. The inhibition in assay [7] was 5.16%; in [8], 1.17%; in [9], 2.39%; in assay [10], 1.19%; in assay [11], 6.42%; in [12], 3.52%. The inhibition in assay [13] was 3.6%; in assay [14], 4.78%; in [15] it was 4.79%; in assay [16] it was 4.98%; in [17] it was 5.36%; in [18], -2.48%. Moreover, the inhibition in assay [19] came out at 8.41%; in assay [20], 2.92%.
